Ba/F3 V617F tox: loss of viability in JAK2V617F-driven Ba/F3 cells | Ba/F3 EpoR-JAK2V617F viability, ATP luminescence | inhibition, % at 5.6 µM | 220,000 compounds, 1.1% hits | AID 1446;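 active means inhibition above the campaign mean plus 3 SD over all tested compounds, cut at about 24% in these data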;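 further: cytokine-independent growth of Ba/F3 cells driven by EpoR plus mutant JAK2; 0% = DMSO-treated cells and 100% = JAK inhibitor I control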
GPR7 antag: blocks human GPR7 receptor signaling; AID 1861; 290,000 compounds, 1.1% hits; GPR7-expressing cells, fluorescence antagonist assay; inhibition, % at 4.4 µM; in the data active means inhibition above about 16%, passing the limit was not always enough;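 further: cells stimulated with the agonist NPW; 0% = agonist with vehicle and 100% = vehicle without agonist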
Target sequence (P48145 whole entry, looked up): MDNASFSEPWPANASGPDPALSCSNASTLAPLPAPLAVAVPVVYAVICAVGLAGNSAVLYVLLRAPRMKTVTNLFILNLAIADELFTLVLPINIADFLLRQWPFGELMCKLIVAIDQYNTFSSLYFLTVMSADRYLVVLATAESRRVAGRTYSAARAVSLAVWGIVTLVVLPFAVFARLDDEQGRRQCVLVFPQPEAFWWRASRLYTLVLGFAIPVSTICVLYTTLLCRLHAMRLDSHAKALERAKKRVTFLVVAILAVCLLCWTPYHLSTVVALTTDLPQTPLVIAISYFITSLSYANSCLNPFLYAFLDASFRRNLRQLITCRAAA
BaF3 parental: reduces parental Ba/F3 cell viability, JAK2V617F counter-screen. CellTiter-Glo ATP luminescence. inhibition, % at 5.6 µM. 220,000 compounds, 1.1% hits;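 active means inhibition above a per-campaign cutoff, the mean inhibition of all tested compounds plus 3 SD, cut at about 27% in these data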;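 further: 0% = DMSO wells and 100% = JAK Inhibitor I control wells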
DNA FID counter: counter-screen for HCV NS3 helicase inhibitors: DNA intercalator displacement; DNA fluorescent intercalator displacement, fluorescence; inhibition, % at 7.9 µM; 290,000 compounds, 0.17% hits; in the data active means inhibition above about 37%;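 further: 0% = vehicle and 100% = reference compound; higher means more ethidium bromide displaced from hairpin DNA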
KLF5 inh: kruppel-like factor 5 inhibition; 290,000 compounds, 0.23% hits; DLD-1 KLF5 promoter-luciferase reporter, luminescence; inhibition, % at 5 µM;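 active means inhibition above a per-plate limit of that plate's mean compound inhibition plus 3 SD, cut at about 60% in these data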;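 further: 0% = DMSO wells and 100% = LY294002 at 200 µM; higher means less KLF5 promoter-driven luciferase light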
IEC-6 tox: counter-screen for KLF5 inhibitors: cytotoxicity in IEC-6 cells | IEC-6 cytotoxicity, luminescence viability | inhibition, % at 5 µM | 290,000 compounds, 0.78% hits | AID 1825; in the data active means inhibition above about 22%;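 further: 0% = plate median of test compound wells and 100% = cytotoxic reference compound wells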
The depositor's hits bear a star; nt = not tested or not shown. The list is not random: actives were taken first. Their share in the collection is about 2.6%.

SMILES	Ba/F3 V617F tox	GPR7 antag	BaF3 parental	DNA FID counter	KLF5 inh	IEC-6 tox
O=C1C(Cl)=C(Nc2ccccc2)C(=O)c2ccccc21	-2.0	-11.3	4.3	3.9	-19.8	-3.2
COc1ccc2[nH]c3c(NCCC4=CCCCC4)ncnc3c2c1	63.8*	23.3*	75.1*	20.1	-137.5	20.3
COc1ccc(C2CC(c3ccccc3)=NN2C(=O)COC(=O)c2nc3nccc(C)n3n2)cc1 (configuration not stated)	-1.4	3.2	6.6	-34.2	-27.7	-3.3
CCCn1c(SCC(=O)N2N=C3/C(=C/c4ccc(OC)cc4)CCCC3C2c2ccc(OC)cc2)n[nH]c1=O (configuration not stated)	-1.8	19.7*	3.2	-40.3	-19.0	-8.6
Cn1cc([N+](=O)[O-])c(C(=O)Nc2cc(Oc3cccnc3)cc([N+](=O)[O-])c2)n1	65.8*	-0.3	50.7*	10.1	1.2	24.0*
O=C(Nc1nccs1)[C@@H]1CCCN1C(=O)c1cccs1	-1.6	3.4	104.1*	-0.8	-4.0	-4.9
O=c1c(O)c(-c2cccs2)oc2ccc(Cl)cc12	-1.2	23.9*	4.7	-3.7	-55.4	-1.0
Cc1ccc(C(=O)Nc2ncc(Cc3ccc(F)cc3)s2)o1	79.7*	-10.5	71.3*	-6.0	-107.3	45.4*
COc1ccc(N(C)S(=O)(=O)c2cccc(C(=O)NC3CCCCCC3)c2)cc1	-0.6	42.7*	6.5	-36.9	-8.4	-12.8
COC(=O)C1CCN(CCCOc2ccc(CN3CCN(c4ccc([N+](=O)[O-])cc4)CC3)cc2)CC1	3.8	3.6	7.4	46.5*	-15.1	2.9
O=C1c2ccccc2C(=O)c2c(NCCCN(CCO)CCO)cccc21	6.4	-1.5	14.0	89.0*	-48.2	10.0
S=C(Nc1cccc(Cl)c1)N(CCCN1CCCC1)Cc1cccn1Cc1ccc(Cl)cc1	18.4	10.6	16.8	35.6	-31.7	2.5
CCOC(=O)Cn1c(=O)c2c(nc3n2CCS3)n(C)c1=O	3.4	7.2	4.5	2.9	-19.4	-1.5
CCN1CCCC1CNC(=O)COc1cc(=O)n(C)c2ccccc12 (configuration not stated)	-0.9	-9.1	0.5	4.0	-7.0	2.7
COc1cccc(CN2CC(C(=O)N(C)CCc3ccccc3)CCC2=O)c1 (configuration not stated)	nt	-3.5	nt	-24.8	-44.9	-8.8
CSc1cccc(NC(=O)c2cnn3ccccc23)c1	-1.7	-4.0	-3.4	-4.9	-154.1	-1.5

Screens deposited in PubChem by The Scripps Research Institute Molecular Screening Center.
